# Values without a mark were called inactive.
# System: MCF10A
# Experiment: perturbation Mahalanobis distance of morphological profile vs DMSO controls (Mahalanobis distance (SD units)); higher = stronger morphological change, active = 7 or more
# Conditions: screen batch: Batch1_Mahalanobis_Distance; 72 h
# Protocol: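 MCF10A cells were seeded onto drugs dispensed acoustically into 384-well plates, using one dose per drug chosen from its human peak plasma concentration, and incubated for 72 h at 37 °C. Cells were stained for DNA, tubulin and mitochondria and imaged; 78 CellProfiler features were extracted, plate-normalised and compared with DMSO wells.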
row,SMILES,perturbation Mahalanobis distance
1,CCN1CC(CCN2CCOCC2)C(c2ccccc2)(c2ccccc2)C1=O (stereo not given) [Doxapram] (66 µM),2.26
2,CO[C@H]1CC2CC[C@@H](C)[C@@](O)(O2)C(=O)C(=O)N2CCCC[C@H]2C(=O)O[C@H]([C@H](C)C[C@@H]2CC[C@@H](OCCO)[C@H](OC)C2)CC(=O)[C@H](C)/C=C(\C)[C@@H](O)[C@@H](OC)C(=O)[C@H](C)C[C@H](C)/C=C/C=C/C=C/1C [Everolimus] (0.95 µM),5.37
3,O=C(O)[C@H]1OC(Oc2ccc([C@@H]3[C@@H](CC[C@@H](O)c4ccc(F)cc4)C(=O)N3c3ccc(F)cc3)cc2)[C@H](O)[C@@H](O)[C@@H]1O (stereo not given in full) [Ezetimibe Glucuronide] (47 µM),2.38
4,Cc1ccsc1C(=CCCN1CCC[C@@H](C(=O)O)C1)c1sccc1C [Tiagabine] (2.7 µM),2.46
5,CC1CNc2c(cccc2S(=O)(=O)N[C@@H](CCCN=C(N)N)C(=O)N2CC[C@@H](C)C[C@@H]2C(=O)O)C1 (stereo not given in full) [Argatroban] (6.9 µM),3.61
6,COCCCOc1cc(C[C@@H](C[C@H](N)[C@@H](O)C[C@H](C(=O)NCC(C)(C)C(N)=O)C(C)C)C(C)C)ccc1OC [Aliskiren] (2.5 µM),2.96
7,CCc1c2c(nc3ccc(OC(=O)N4CCC(N5CCCCC5)CC4)cc13)-c1cc3c(c(=O)n1C2)COC(=O)[C@]3(O)CC [Irinotecan] (16.8 µM),11.9 (active)
8,Cc1ccc(Nc2nccc(N(C)c3ccc4c(C)n(C)nc4c3)n2)cc1S(N)(=O)=O [Pazopanib] (132.6 µM),3.25
9,Nc1ccn([C@H]2CC[C@@H](CO)O2)c(=O)n1 [Zalcitabine] (2.4 µM),2.44
10,CN(C)CCCN1c2ccccc2Sc2ccc(C(F)(F)F)cc21 [Triflupromazine] (1.4 µM),4.75
11,O=C1[C@H](CC[C@H](O)c2ccc(F)cc2)[C@@H](c2ccc(O)cc2)N1c1ccc(F)cc1 [Ezetimibe] (0.87 µM),3.59
12,COC(=O)C1=C(C)NC(C)=C(C(=O)OCC(C)C)C1c1ccccc1[N+](=O)[O-] (stereo not given) [Nisoldipine] (13 µM),2.36
13,Cc1cc(C)cc(OCC2CNC(=O)O2)c1 (stereo not given) [Metaxalone] (38.4 µM),3.33
14,C[C@H](N[C@@H](CCc1ccccc1)C(=O)O)C(=O)N1CCC[C@H]1C(=O)O [Enalaprilat] (0.67 µM),3.78
15,C[C@H]1O[C@H](O[C@H]2[C@H](O)[C@@H](O)[C@@H](O[C@H]3[C@H](O)[C@@H](O)C(O)O[C@@H]3CO)O[C@@H]2CO)[C@H](O)[C@@H](O)[C@@H]1N[C@H]1C=C(CO)[C@@H](O)[C@H](O)[C@H]1O (stereo not given in full) [Acarbose] (2.2 µM),2.5
16,C[N+](C)(C)CCOC(N)=O [Carbachol] (37 µM),2.88
17,NNC(=O)c1ccncc1 [Isoniazid] (73.5 µM),6.37
18,N=c1nc(N2CCCCC2)cc(N)n1O [Minoxidil] (6 µM),6.53
19,CC(c1cc2ccccc2s1)N(O)C(N)=O (stereo not given) [Zileuton] (105.4 µM),3.71
20,CCCc1nn(C)c2c(=O)[nH]c(-c3cc(S(=O)(=O)N4CCN(C)CC4)ccc3OCC)nc12 [Sildenafil] (0.53 µM),3.27

# Same assay, conditions: screen batch: Batch2_Mahalanobis_Distance; 72 h
row,SMILES,perturbation Mahalanobis distance
1,CCN1CC(CCN2CCOCC2)C(c2ccccc2)(c2ccccc2)C1=O (stereo not given) [Doxapram] (66 µM),2.47
2,CO[C@H]1CC2CC[C@@H](C)[C@@](O)(O2)C(=O)C(=O)N2CCCC[C@H]2C(=O)O[C@H]([C@H](C)C[C@@H]2CC[C@@H](OCCO)[C@H](OC)C2)CC(=O)[C@H](C)/C=C(\C)[C@@H](O)[C@@H](OC)C(=O)[C@H](C)C[C@H](C)/C=C/C=C/C=C/1C [Everolimus] (0.95 µM),9.89 (active)
3,O=C(O)[C@H]1OC(Oc2ccc([C@@H]3[C@@H](CC[C@@H](O)c4ccc(F)cc4)C(=O)N3c3ccc(F)cc3)cc2)[C@H](O)[C@@H](O)[C@@H]1O (stereo not given in full) [Ezetimibe Glucuronide] (47 µM),2.09
4,Cc1ccsc1C(=CCCN1CCC[C@@H](C(=O)O)C1)c1sccc1C [Tiagabine] (2.7 µM),3.14
5,CC1CNc2c(cccc2S(=O)(=O)N[C@@H](CCCN=C(N)N)C(=O)N2CC[C@@H](C)C[C@@H]2C(=O)O)C1 (stereo not given in full) [Argatroban] (6.9 µM),2.75
6,COCCCOc1cc(C[C@@H](C[C@H](N)[C@@H](O)C[C@H](C(=O)NCC(C)(C)C(N)=O)C(C)C)C(C)C)ccc1OC [Aliskiren] (2.5 µM),2.64
7,CCc1c2c(nc3ccc(OC(=O)N4CCC(N5CCCCC5)CC4)cc13)-c1cc3c(c(=O)n1C2)COC(=O)[C@]3(O)CC [Irinotecan] (16.8 µM),16.6 (active)
8,Cc1ccc(Nc2nccc(N(C)c3ccc4c(C)n(C)nc4c3)n2)cc1S(N)(=O)=O [Pazopanib] (132.6 µM),2.85
9,Nc1ccn([C@H]2CC[C@@H](CO)O2)c(=O)n1 [Zalcitabine] (2.4 µM),3.2
10,CN(C)CCCN1c2ccccc2Sc2ccc(C(F)(F)F)cc21 [Triflupromazine] (1.4 µM),4.32
11,O=C1[C@H](CC[C@H](O)c2ccc(F)cc2)[C@@H](c2ccc(O)cc2)N1c1ccc(F)cc1 [Ezetimibe] (0.87 µM),2.59
12,COC(=O)C1=C(C)NC(C)=C(C(=O)OCC(C)C)C1c1ccccc1[N+](=O)[O-] (stereo not given) [Nisoldipine] (13 µM),2.36
13,Cc1cc(C)cc(OCC2CNC(=O)O2)c1 (stereo not given) [Metaxalone] (38.4 µM),4.58
14,C[C@H](N[C@@H](CCc1ccccc1)C(=O)O)C(=O)N1CCC[C@H]1C(=O)O [Enalaprilat] (0.67 µM),2.89
15,C[C@H]1O[C@H](O[C@H]2[C@H](O)[C@@H](O)[C@@H](O[C@H]3[C@H](O)[C@@H](O)C(O)O[C@@H]3CO)O[C@@H]2CO)[C@H](O)[C@@H](O)[C@@H]1N[C@H]1C=C(CO)[C@@H](O)[C@H](O)[C@H]1O (stereo not given in full) [Acarbose] (2.2 µM),3.14
16,C[N+](C)(C)CCOC(N)=O [Carbachol] (37 µM),2.82
17,NNC(=O)c1ccncc1 [Isoniazid] (73.5 µM),2.59
18,N=c1nc(N2CCCCC2)cc(N)n1O [Minoxidil] (6 µM),2.8
19,CC(c1cc2ccccc2s1)N(O)C(N)=O (stereo not given) [Zileuton] (105.4 µM),5.1
20,CCCc1nn(C)c2c(=O)[nH]c(-c3cc(S(=O)(=O)N4CCN(C)CC4)ccc3OCC)nc12 [Sildenafil] (0.53 µM),4.22
